Screens from PubChem BioAssay.
The full list was thinned out, with hits kept by preference.
CapD inh = Bacillus anthracis CapD inhibitors, primary screen, biochemical, fluorescence intensity | hit rate 0.23% among 140,000 | AID 492967, 2010 | purified CapD enzyme, fluorescence intensity read-out; hits give low values | z-score (test concentration not listed); in the data active means z-score mostly below about -2.9, no sharp cut-off; inactive means mostly above about -1.9
* hit, by the source's call.

SMILES	CapD inh
O=C(ON=C1CCN(S(=O)(=O)c2ccccc2)CC1)c1cccs1	0.33
O=C(Oc1ccc(N(C(=O)c2ccccc2)S(=O)(=O)c2cccs2)cc1)c1ccccc1	0.34
CCCN1C/C(=C/c2ccsc2)C(=O)/C(=C/c2ccsc2)C1	-4.7*
Cc1noc(/C=C/N2CCOCC2)c1S(=O)(=O)N(C)CC(=O)NC1CCCCC1	-5.5*
Cc1c(C(=O)O)sc2nc3n(c(=O)c12)CCC3	-5.2*
CCOc1ccc(/C=C2\SC(=S)N(CCC(=O)Nc3cc(C)on3)C2=O)cc1	-0.06
COc1ccc(N2C(=O)NC(=O)/C(=C\c3cc(Br)c(OC)cc3OC)C2=O)cc1	0.49
O=C(NN1C(=O)/C(=C\c2cccnc2)SC1=S)c1ccccc1	-1.4
COC(=O)c1sccc1N(Cc1ccccc1)S(C)(=O)=O	0.33
CCOC(=O)C1=NN(c2ccccc2)C2C(=O)N(c3ccccc3)C(=O)C12 (centres undefined)	0.88
CCc1nnc(NC2=NS(=O)(=O)C(c3cccc(Br)c3)=C2C)s1	-1.8
OCCN1CCN(C(c2ccccc2)c2ccc3cccnc3c2O)CC1 (centres undefined)	-5.2*
CCSc1nc(-c2ccc(OC)cc2)nc2c1c(=O)n(C)c(=O)n2C	2.9
CC(=O)SC(CC(=O)O)c1nc2ccccc2s1 (centres undefined)	-5.6*
c1ccc2sc3c(-c4ccncc4)sc4ccccc4[nH]c-3nc2c1	-4.1*
COCCCNC(=S)N/N=C/c1ccc(N(C)C)cc1	43
O=C(O)/C=C\C(=O)Nc1ccccc1C(=O)O	5.8
N=C(N)Sc1cn(Cc2ccccc2)c2ccccc12	-4.8*
CC[n+]1c(/C=C2/C=C(C)CC(C)C2)sc2ccccc21 (centres undefined)	-0.23
CCOC(=O)c1c(C)cccc1NC(=O)c1cccs1	-1.7*
CCCCc1c2c(nn1-c1ccccc1F)CC(c1ccccc1)CC2=O (centres undefined)	-0.22
N#CCn1nnc2ccccc21	0.58
Cc1csc(NC(=O)CSCC(=O)O)c1-c1nc2ccccc2s1	-2.4*
CCC1CCCCN1C(=O)CSc1ccc(Cl)cc1 (centres undefined)	-0.29
CCOC(=O)N1CCN(C(=O)CN2C(=O)/C(=C\c3cccc(Cl)c3)Sc3ccccc32)CC1	-1.1
SMILES	CapD inh
CC(=O)n1c(N)nc2ccccc21	-0.48
Cc1noc(/C=C/N(C)C)c1S(=O)(=O)N(CCc1ccccc1)Cc1ccccc1	-4.3*
NC(=O)C1(N2CCCCC2)CCN(C(=O)c2ccc3c(c2)[nH]c(=S)n2c4ccccc4nc32)CC1	-0.6
Cc1ccc(N2CC3=C(C2=O)C(c2ccccc2)NC(=O)N3C)cc1C (centres undefined)	43
O=c1cc(O)c2sc3nc(-c4ccco4)cc(C(F)(F)F)c3c2[nH]1	-6.2*
Clc1ccc(CN2COc3c(cc(Cl)c4cccnc34)C2)cc1Cl	-0.2
CC(=O)N(C(C)=O)S(=O)(=O)c1ccc(N=NN(C)C)cc1	-5.1*
CC(C)(C)OC(=O)N1CC=C2C(C#N)=C(N)C(C#N)(C#N)C(c3ccc(C(F)(F)F)cc3)C2C1 (centres undefined)	2.4
CCN1C(=O)/C(=C\c2ccc(OC)cc2)C(C(=O)OC)=C1C	-4.9*
CCOC(=O)c1ccccc1NC(=O)c1sc(NC(=O)COc2ccccc2C)c(C(=O)OCC)c1C	-0.46
COc1ccc(C(=O)c2sc3nc(-c4ccco4)cc(C(F)(F)F)c3c2N)cc1OC	0.67
N/C(=N/S(=O)(=O)c1ccc(Cl)c(Cl)c1)c1cccnc1	0.71
O=C1C=CC(=O)C(c2ccc(C(=O)O)cc2)=C1	-8*
Clc1ccc(C2C3CC=CC3c3cc(Br)cc4c3N2CC2CC=CC42)cc1 (centres undefined)	-0.11
CCOC(=O)C1=C(C)NC2=C(C(=O)C(C(=O)OC)C(C)C2)C1c1ccccc1 (centres undefined)	-0.43
Cn1c(SCc2ccccc2Cl)nc(-c2ccccc2)c1-c1ccccc1	0.09
CSC(SC)=C(C#N)C(=O)c1cccc(C(F)(F)F)c1	-1.4
COc1ccc(N2C(=O)CSC2c2cccc(Br)c2)c(OC)c1 (centres undefined)	0.56
COC(=O)C1=CN(N(C(C)=O)C(C)=O)C(=O)CC1	-9.2*
Cc1ccc(N=Cc2c(O)[nH]c(=S)[nH]c2=O)cc1	0.93
CCC(Sc1nc2ccccc2s1)C(=O)O (centres undefined)	0.87
COc1ccc2cc(C(=O)Nc3ccc(Cl)cc3)c(=Nc3ccc(C(=O)O)cc3)oc2c1	0.62
CN(C)/C=C1\Cc2ccccc2C1=O	6.4
CC(C)(C)n1cnc2cc(NCc3ccccc3O)ccc21	36
CC(C)OCc1cc(CN2CCN(C)CC2)c(O)c2ncccc12	-0.98
SMILES	CapD inh
O=C1/C(=C/c2cc([N+](=O)[O-])cc(Br)c2O)SC(=S)N1c1ccc([N+](=O)[O-])cc1	-0.13
CCCc1c(C(=O)NC2Cc3ccccc3C2)cnn1-c1ccccc1	-1.3
Cc1ccccc1OCC(=O)NC1CC2CCC1C2 (centres undefined)	0.01
CNC(=O)c1cn(-c2ccccc2)c(=O)c2ccccc12	4.8
CCc1ccc(-c2cc(C)no2)cc1S(=O)(=O)N(C)Cc1ccccc1	0.17
CCn1c(-c2cccc(Br)c2)nc2ccccc21	2.2
COC(=O)c1ccc2c(c1)NC(=O)c1ccccc1S2	-0.025
CC(C)(C)c1ccc(COC(=O)NNC(=O)c2snnc2-c2ccccc2)cc1	-1.5
CN(Cc1ccccc1)S(=O)(=O)c1ccc2c(c1)CCN2C(=O)C1CC1	0.055
CC(=O)Oc1ccc(/C=C2/C(=N)N3C(=NC2=O)SN=C3SC(C)C)cc1	-0.23
CN(C)c1ccc(N/C=C/C(=O)c2ccco2)cc1	-2.4
CC(=O)Oc1ccccc1C(=O)N1CCN(c2cccc(Cl)c2)CC1	0.94
C=CCOC(=O)c1sc(SC)c2c1CC(C)(C)CC2=O	0.015
COC(=O)c1ccccc1Sc1nc(SC)nc2c1sc1ccccc12	0.16
O=C(O)c1ccc2c(c1)C1C=CCC1C(c1cccc3ccccc13)N2 (centres undefined)	-0.62
Cc1ccc(S(=O)(=O)CCc2nc(S(=O)(=O)c3ccc(C)cc3)c(N(C)C)o2)cc1	-0.37
CC[n+]1c(/C=C/N(C)c2ccccc2)sc2ccc(OC)cc21	32
COc1ccc2cc(C(=O)Nc3ccc(OC)c(OC)c3)c(=Nc3ccc(C(=O)O)cc3)oc2c1	-3.4*
CN1CCN(c2nc3c(c(=O)[nH]c(=O)n3C)n2CC(O)COc2ccc(Br)cc2)CC1 (centres undefined)	0.05
CCN(Cc1ccccc1)S(=O)(=O)c1ccc(F)c(C(=O)Nc2ccc(Br)cc2F)c1	-0.34
CN(C)/C=C/C(=O)c1cccc(C(F)(F)F)c1	-1.8
CCCOc1cccc2c1CCN(Cc1ccccc1)C2=O	0.01
Cc1ccc(C)n1-c1ccc(C(=O)O)cc1	-13*
O=C(Nc1cccc(C(F)(F)F)c1)c1ccc(F)c(S(=O)(=O)N2CCc3ccccc32)c1	-0.29
O=S(=O)(CCO)c1ccc(C(F)(F)F)cn1	0.7
SMILES	CapD inh
CC(=O)Oc1ccc(C2Nc3ccc(C(C)=O)cc3C3C=CCC32)c(OC(C)=O)c1 (centres undefined)	1.3
CC(=O)Oc1cc(/C=C2\Oc3ccc4c(C)cc(=O)oc4c3C2=O)ccc1[N+](=O)[O-]	-0.08
Cn1cccc1/C=N/NC(=O)CSc1nnc(-c2ccccc2)n1-c1ccccc1	-0.51
CN(C)c1ccc(CN2CCCCC2COC(=O)NCc2ccc3c(c2)CCO3)cc1 (centres undefined)	0.005
COc1ccc(C(=O)CSc2nnc(-c3ccco3)c(-c3ccco3)n2)cc1	0.2
C=CCOC(=O)Nc1ccc(C(O)(C(=O)OCC)C(F)(F)F)cc1C (centres undefined)	-0.45
CN1CCC(N(C(=O)c2ccccc2Cl)C2CC2)CC1	-0.46
CC(=O)Nc1sccc1C(=O)O	0.89
CCOc1cc(/C=C2\SC(=S)N(C(C(=O)O)C(C)C)C2=O)ccc1O (centres undefined)	-4.8*
CCN(CC)c1ncc2c(=S)[nH]c(=S)[nH]c2n1	-1.5
